Screening results as filed in PubChem BioAssay.
Beta cell apopt – beta cell apoptosis inhibition; INS-1E cytokine-induced death, ATP luminescence, 48 h; percent of positive-control rescue, neutral wells zero; protection from apoptosis, % (no concentration beside the values); 300,000 compounds, 0.8% hits; AID 435005;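 active = Every replicate reaches about 75%, or at least half do and their mean reaches it too, limit read from the data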;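 note: higher means more ATP so stronger rescue from cytokine killing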
Gli-Sufu block – blocks Gli-Sufu signaling in a luciferase reporter; AID 588413; 340,000 compounds, 0.74% hits; inhibition, % at 5 µM; Sufu-KO-LIGHT fibroblasts, Gli luciferase reporter luminescence;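 active = inhibition above about 55%, limit read from the data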
CSC inhib – blocks cancer stem cells | inhibition, % at 7.5 µM | AID 2717 | 300,000 compounds, 1.1% hits | cancer stem cell-like cells viability, luminescence; in the data active = inhibition above about 75%; tested in HMLE shEcad cells
Mdm2 MdmX PPI – inhibitors of human Mdm2/MdmX interaction; SaOS-2 split-luciferase Mdm2/MdmX complementation, luminescence; inhibition, % at 8 µM; 330,000 compounds, 3% hits; AID 485346; O15151+Q00987;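 active = inhibition of at least 50% at 8 µM in the primary screen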
697 NFkB inh – inhibitors of the PMA/ionomycin-induced NF-kB reporter in 697 B cells | inhibition, % at 4 µM | 330,000 compounds, 0.33% hits | 697 B-cell NF-kB luciferase reporter, 16 h; in the data active = inhibition above about 35%
Jurkat NFkB inh – lowers PMA/ionomycin-induced NF-kB signal in Jurkat cells | PMA/ionomycin-induced NF-kB luciferase reporter, luminescence | inhibition, % at 4 µM | 330,000 compounds, 0.53% hits; in the data active = inhibition above about 50%
Jurkat NFkB conf – lowers PMA/ionomycin-induced NF-kB signal in Jurkat cells | Jurkat NF-kB luciferase, 16 h | 2,700 compounds, 27% hits | inhibition, % at 4 µM | AID 435020 | shares compounds with Jurkat NFkB inh;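 active = inhibition reaching about 45% at 4 µM in either replicate, limit read from the data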
Of the large screens only hits and unclear results are named; the others gave an inactive call (follow-up assays come after a bar, where shown). Compounds with a hit are over-represented: about 4.5% of the library has one in this group of screens.

CC(C)n1cc(CN2CCN(C)C(CCO)C2)c2ccccc21 (centres undefined)	none
Cc1ccc(CNC(=O)COc2ccc(C)nc2[N+](=O)[O-])cc1	Jurkat NFkB inh 87 | Jurkat NFkB conf inactive
COc1ccc(C(=O)CN2Cc3ccccc3C2=N)cc1	none | Jurkat NFkB conf inactive
CCCN1CCC(=NNc2ccc(S(=O)(=O)N(CC)CC)cc2[N+](=O)[O-])CC1	Jurkat NFkB inh 58.8 | Jurkat NFkB conf inactive
CCOC(=O)C1CCN(C(=O)c2ccc(N3CCCC3=O)cc2)CC1	none (no result: CSC inhib)
O=C(/C=C/c1cccc(F)c1)N1CCc2ccccc21	none | Jurkat NFkB conf inactive
O=C(/C=C/c1ccc(Cl)cc1Cl)N1CCc2ccccc21	none | Jurkat NFkB conf inactive
COc1ccccc1N=Nc1nc(-c2ccccc2)c(-c2ccccc2)[nH]1	none (no result: Mdm2 MdmX PPI, 697 NFkB inh, Jurkat NFkB inh)
O=C(c1ccc(C(F)(F)F)cc1)N1CCC(=O)N(C(COCc2ccccc2)Cc2ccccc2)CC1 (centres undefined)	none
COc1ccc(Br)cc1CSC(=N)N	none (no result: Beta cell apopt)
CCn1c(=O)cc(OCC(=O)NCCCN2CCC(C)CC2)c2ccccc21	none (no result: Beta cell apopt)
CSc1ccccc1NC(=O)CSCc1ccc(C)cc1	none
c1ccc(C(=C2CCCO2)c2ccccc2)cc1	none (no result: Beta cell apopt, CSC inhib, Mdm2 MdmX PPI, 697 NFkB inh, Jurkat NFkB inh)
Cc1ccc(C(=O)CCNc2ccc(F)c(Cl)c2)o1	Jurkat NFkB inh 73 | Jurkat NFkB conf inactive
CC(C)NC(=O)CC(=O)NN=C1CCCCC1	none
CCOc1ccc2nc(NC(=O)Nc3cccs3)sc2c1	none (no result: Beta cell apopt) | Jurkat NFkB conf inactive
CCOC(=O)c1c(C)[nH]c(C(=O)N/N=C/c2ccc(OC)c(OC)c2)c1C	Jurkat NFkB inh 55.4 | Jurkat NFkB conf inactive
Cc1cccc(NS(=O)(=O)c2ccc(C(=O)NCCCN3CCCC3=O)cc2)c1C	none (no result: Beta cell apopt)
c1ccc(CSc2ccc(-c3ccccn3)nn2)cc1	Beta cell apopt 86.6, CSC inhib 86.2 | Jurkat NFkB conf inactive
CCOc1ccc(CNC(=O)Cn2nc(C)c3c(C)n(-c4ccc(C)cc4)nc3c2=O)cc1	none
O=C(NNC(=O)C1CCC1)c1ccc(Br)cc1	none
CC(=O)Nc1ccc(N/C=C/C(=O)c2ccccc2)cc1	none
CC(C)c1nc2cc(C(=O)N3CCN(c4cnccn4)CC3)ccc2o1	none (no result: Beta cell apopt)
COc1cc(SC)ccc1C(=O)Nc1cccc(C)n1	none | Jurkat NFkB conf inactive
CCc1cc(C(=O)NC2CCCc3c2cnn3-c2cccc(C)c2C)n(C)n1 (centres undefined)	Beta cell apopt 98.6, Gli-Sufu block 82.5, Jurkat NFkB inh 78.8 | Jurkat NFkB conf 76.5
Cc1cccc(NC(=S)N/N=C/c2cccc(O)c2)c1C	CSC inhib 80, Jurkat NFkB inh 62 | Jurkat NFkB conf inactive
O=C(CN1C(=O)COc2ccc(Cl)cc21)Nc1ccccn1	none
COc1ccc2c(c1)CCc1c(C(=O)NC3CCCCC3)noc1-2	none | Jurkat NFkB conf inactive
COc1cc(/C=N/NC(=O)c2cc(-c3cccn3C)n[nH]2)cc(OC)c1OC	none
NC(=O)Nc1cccc2ccccc12	none (no result: CSC inhib)
NS(=O)(=O)c1ccc(CCNC(=O)CSCC(=O)Nc2ccc(Cl)cc2)cc1	none (no result: CSC inhib)
COc1ccc(-c2sc3ccc(OC)cc3c2-c2ccc(OC)nc2)cc1	none
COC(=O)c1ccc(C)c(NC(=O)CCCN2C(=O)NC(C)(C)C2=O)c1	none
CC1(C)CC(=O)C2=C(C1)OC1=C(C(=O)CC(C)(C)C1)C2c1ccc(O)c([N+](=O)[O-])c1	none
O=C(NC(CCl)c1ccccc1)c1ccc(Cl)cc1 (centres undefined)	none
Cc1ccc(-n2c(SCC(=O)N/N=C/c3ccccc3OCC(=O)O)nc3ccccc3c2=O)cc1	none
COc1cccc(Oc2cnc(N)nc2-c2ccc(OC)cc2O)c1	Jurkat NFkB inh 50.3 (no result: CSC inhib) | Jurkat NFkB conf inactive
CNS(=O)(=O)c1cc(NC(=O)c2cnc(SC)n2-c2ccccc2)ccc1C	none
Cc1cc(-c2ccc3c(c2)COc2c4ccccc4nn2-3)on1	none (no result: CSC inhib) | Jurkat NFkB conf inactive
O=c1cc(N2CCc3ccccc32)[nH]c(=O)n1-c1ccccc1Cl	none
O=C(Nc1ccc(-c2ccccc2)cc1)c1ccccc1	none
Oc1cccc(/C=N/N=C/c2cccc(O)c2O)c1O	Jurkat NFkB inh 80.6 (no result: Beta cell apopt) | Jurkat NFkB conf inactive
CCN1CCN(c2c(/C=C3\SC(=S)N(Cc4ccco4)C3=O)c(C)c(C#N)c(=O)n2C)CC1	none (no result: Beta cell apopt)
CCOC(=O)c1sc(NC(=O)c2ccc(Cl)s2)cc1C	none (no result: Beta cell apopt) | Jurkat NFkB conf inactive
COc1ccccc1C(=O)C1CCCN(C(=O)CN2CCCCC2=O)C1 (centres undefined)	none
COc1ccc(N/C=C/C(=O)c2ccc(Cl)cc2)cc1	none | Jurkat NFkB conf inactive
Cc1noc(C)c1COc1ccccc1C(=O)NCc1ccco1	none (no result: CSC inhib)
O=C(COC(=O)/C=C/c1ccc(OC(F)F)cc1)NC1CCCCCCC1	none
Cc1cc(C)c(NN=c2c(=O)c3ccccc3c2=O)c(C)c1	none | Jurkat NFkB conf inactive
O=C(NCc1ccco1)C1CC(c2c(Cl)cccc2Cl)=NO1 (centres undefined)	none
COc1ccc(-c2cc(-c3cc(C)ccc3O)[nH]n2)cc1	Jurkat NFkB inh 77.4 (no result: Beta cell apopt) | Jurkat NFkB conf inactive
Cc1ccc2nc(N3CCN(c4cccc(C)c4C)CC3)c3nnnn3c2c1	none (no result: Beta cell apopt)
COc1cc(CC(=O)OCC(=O)NCc2ccco2)cc(OC)c1OC	none
COc1ccc(OCC(=O)Nc2c3c(nn2-c2ccccc2)CS(=O)(=O)C3)cc1	none
Cc1cccc(C(=O)OCC(=O)NC(C)CCc2ccccc2)c1O (centres undefined)	none
COc1ccc(C(=O)Nc2ccc(NC(=O)C3CC3)nc2)cc1	none
COc1cccc(N(CC(=O)Nc2ccccc2C)S(C)(=O)=O)c1	none
O=C(NCCCN1CCOCC1)c1cc(S(=O)(=O)N2CCOCC2)ccc1Cl	none
O=C(/C=C/c1cnc2ccccc2n1)NC12CC3CC(CC(C3)C1)C2	none (no result: Gli-Sufu block, CSC inhib) | Jurkat NFkB conf inactive
CSc1cccc(CN2CCCC(CNC(=O)c3ccco3)C2)c1 (centres undefined)	none
CC(OC(=O)/C=C/c1cccc(F)c1)C(=O)NC1CCCCC1C (centres undefined)	none (no result: CSC inhib)
Cc1ccc2oc(C(=O)N(C)CCC(O)c3ccccc3)c(C)c2c1 (centres undefined)	none (no result: Beta cell apopt)
CC(=Nc1ccc(Br)cc1)c1sc2ccccc2c1O	none | Jurkat NFkB conf inactive
CC1=Nc2ccccc2/C1=C/c1nc(-c2ccc(C)s2)oc1O	none
O=S(=O)(Nc1ncccn1)c1ccc(NC(=S)N2CCN(Cc3ccc(F)cc3Cl)CC2)cc1	none
Cc1cc(C)c(C)c(OC(=O)c2sc(Cl)nc2C)c1	Jurkat NFkB inh 72.0 | Jurkat NFkB conf inactive
COc1ccc(N2CC(C(=O)Nc3ccccc3N3CCCC3)CC2=O)c(OC)c1 (centres undefined)	Jurkat NFkB inh 57.9 | Jurkat NFkB conf inactive
